# Screening results (PubChem BioAssay)
# CYP2C19 act: cytochrome P450 2C19 (human) activation; AID 1025; 96,000 tested, under 10 active; recombinant CYP2C19, luciferin-H EGE luminescence; hits give high values; 0 = fully inhibited enzyme, 1 = untreated enzyme; activation factor at 5 µM; P33261;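 active = activation factor of at least 2 at 5 µM in the primary screen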;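 note: 0 = wells with 2.5 mM tranylcypromine and 1 = vehicle-only wells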
# CYP2C9 activ: activators of human CYP2C9. P11712. recombinant CYP2C9, luciferin-H conversion, luminescence; hits give high values; factor 1 = untreated enzyme, 0 = blocked. AID 1024. hit rate 1.4% among 96,000. activation factor at 5 µM;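 active = activation factor of 2 or more for CYP2C9 at a 5 µM dose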;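 note: 0 = sulfaphenazole-blocked wells and 1 = vehicle-only wells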
# Target sequence (P11712 whole entry, looked up): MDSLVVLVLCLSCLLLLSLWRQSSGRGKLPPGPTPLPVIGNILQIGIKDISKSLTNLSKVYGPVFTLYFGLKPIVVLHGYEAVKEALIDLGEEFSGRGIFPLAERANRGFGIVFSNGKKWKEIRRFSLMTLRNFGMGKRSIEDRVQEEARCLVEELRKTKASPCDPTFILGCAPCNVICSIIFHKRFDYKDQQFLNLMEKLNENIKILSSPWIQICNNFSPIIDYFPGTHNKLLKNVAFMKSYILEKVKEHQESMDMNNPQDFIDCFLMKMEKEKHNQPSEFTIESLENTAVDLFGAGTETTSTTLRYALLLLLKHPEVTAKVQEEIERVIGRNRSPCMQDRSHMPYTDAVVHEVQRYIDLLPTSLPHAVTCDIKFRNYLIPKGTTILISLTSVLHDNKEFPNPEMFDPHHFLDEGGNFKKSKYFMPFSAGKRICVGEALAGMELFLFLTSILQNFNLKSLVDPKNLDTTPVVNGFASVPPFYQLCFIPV
# CYP2C9 inh: inhibitors of human CYP2C9; CYP2C9 Supersomes, luciferin-H conversion, luminescence; AID 777; hit rate 20% among 96,000; inhibition, % at 5 µM; P11712;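 active = blocking of liver enzyme CYP2C9 beyond about 50% at 5 µM, limit read from the data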
# CYP2C19 inh: blocks human cytochrome P450 2C19. CYP2C19 Supersomes, luciferin-H EGE luminescence, 30 min. hit rate 21% among 96,000. P33261. inhibition, % at 5 µM;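 active = CYP2C19 inhibition above a set limit at 5 µM in the primary screen, cut at about 50% in these data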;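 note: plate controls were negative control wells for no effect and 2.5 mM tranylcypromine positive control for full effect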
# Cav32 inh: blocks human Cav3.2 T-type calcium channel | O95180 | Cav3.2-expressing cells, Fluo-4 calcium fluorescence FDSS; hits give low values | B-score at 10 µM | hit rate 4% among 100,000;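 active = single-dose well whose peak fluorescence ratio is a statistical outlier from its plate by either plate-standardised score or position-corrected B-score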
# An asterisk follows results filed as active; · = not tested or not shown. Most compounds without a hit are left out; they make up all but 27% or so of the library.
SMILES,CYP2C19 act,CYP2C9 activ,CYP2C9 inh,CYP2C19 inh,Cav32 inh
Cc1ccc(C2=NN3C(C(=O)c4ccccc4)Oc4ccccc4C3C2)cc1 (stereo not drawn),0.2,0.3,70*,82*,-7.3*
CCOC(=O)N1CCN(C(=O)c2cc3c(s2)-c2ccccc2OC3)CC1,0.6,0.5,54*,43,0.48
Cc1ccc(CCNC(=O)CN2C(=O)COc3ccccc32)cc1,0.1,0.4,59*,89*,0.048
O=C(N/N=C/c1ccccc1)c1sccc1OCc1ccc(F)cc1,0.6,0.3,70*,37,-0.17
O=S(=O)(c1cccc(-c2nnc(SCc3ccc(Cl)cc3)o2)c1)N1CCCCC1,0.3,0.1,87*,69*,-2.7
CNC(=O)CN(c1ccc(C(C)C)cc1)S(C)(=O)=O,0.4,1.1,-10,61*,0.38
COc1ccc(S(=O)(=O)Nc2ccc(F)cc2)cc1N(C)S(=O)(=O)c1ccc(Cl)cc1,0.5,0.3,67*,52*,-5*
CCOP(=O)(O)c1ccccc1OCCOc1ccccc1P(=O)(O)OCC,1.2,1.2,-24,-19,0.2
O=c1c2c3c(sc2n(CCN2CCCCC2)c(=O)n1Cc1ccco1)CCCCC3,0.5,0.4,61*,45,-0.62
CCCCSC(=O)Nc1ccccc1,0.7,0.9,12,31,0.34
Cc1cc(C)c(C(=O)CC2(O)C(=O)Nc3ccccc32)cc1C (stereo not drawn),0.1,0.7,28,92*,-1.7
CCN(Cc1nc2ccccc2c(=O)[nH]1)Cc1nc2cc(OC)c(OC)cc2c(=O)[nH]1,0.8,0.9,10,16,0.51
CCN(CC)S(=O)(=O)c1ccc(NCc2ccccc2)nc1,0.4,0.2,77*,64*,0.2
Cc1ccc(CSc2nnnn2C)cc1,0.3,0.9,12,74*,0.01
COc1ccccc1NC(=O)c1[nH]c(C)c(C(C)=O)c1C,0.5,0.2,79*,47,0.48
CC1(c2nnc(-c3ccccc3)o2)CC(c2ccc([N+](=O)[O-])cc2)=NO1 (stereo not drawn),·,·,·,·,-1.6
N#C/C(=C\N1CCOCC1)c1ccccc1,0.4,0.8,24,57*,1.8
CC(C)[C@H]1COCCS(=O)(=O)N1Cc1ccccc1,·,·,·,·,0.97
CC1CCN(S(=O)(=O)c2cc(Cl)ccc2Br)CC1,0,3.1*,-213,98*,-1.4
C=CCN1C(=O)C2C(C(=O)NC)C3(C)C=CC2(O3)C1C(=O)NCc1ccc(OC)cc1 (stereo not drawn),1,1.1,-9,0,-0.9
CCC(C)n1c(=O)c(C(=O)Nc2ccccc2S(N)(=O)=O)c(O)c2ccccc21 (stereo not drawn),1,1,0,-5,-3.4*
CCOC(=O)Nc1ccc2c(c1)Nc1ccccc1S2,1,0.9,15,0,-0.91
COC(=O)c1ccccc1NC(=O)Cn1ccnc1,0,0.2,84*,100*,0.019
CC(=O)c1cc2c(cc1NS(=O)(=O)c1ccc3c(c1)OCCO3)OCO2,0,1.7,-71,99*,-0.49
OC1(c2cccc(C(F)(F)F)c2)CCN(c2ncnc3c2[nH]c2ccc(F)cc23)CC1,0.3,0.1,85*,71*,·
SMILES,CYP2C19 act,CYP2C9 activ,CYP2C9 inh,CYP2C19 inh,Cav32 inh
O=C1CCCc2oc3ccc(O)cc3c21,·,·,·,·,0.024
Cc1cccc(Oc2ccccc2N)c1,0.7,1.2,-22,34,0.25
COc1ccc(S(=O)(=O)Nc2ccccc2OC)cc1C,0,2.9*,-186,100*,-0.048
CCOC(=O)C1=C(C)NC2=C(C(=O)CCC2)C1c1cccnc1 (stereo not drawn),0.7,0.7,32,35,-1.6
COc1ccc(/C=N/Nc2ccccc2)cc1Cn1nc(C)c([N+](=O)[O-])c1C,0.3,0.5,50*,72*,-1.7
O=c1[nH]c(=O)n(Cc2ccco2)c2c1C(C(F)(F)F)(C(F)(F)F)N=C(CCc1ccccc1)N2,0.8,0.3,68*,22,-3.2
Cc1ccc(NC(=O)CSCC(N)=O)cc1C,0.9,1.1,-14,12,0.58
COc1ccc(C2(O)CCN(C(=O)c3ccc4c(c3)OCO4)CC2)cc1,0.7,0.6,37,30,-0.047
c1ccc(-n2nnnc2SCc2cn3ccccc3n2)cc1,0.6,1,5,40,1.7
COc1cccc(NC(=O)c2oc3ccccc3c2NC(=O)C2CC2)c1,0.8,0.7,29,23,-0.77
N#Cc1nc(-c2cccs2)oc1NCc1ccc(Cl)cc1,0.9,0.8,21,11,·
CCN(CC)CCNC(=O)C1c2ccccc2C(=O)N(CCOC)C1c1ccc(F)cc1 (stereo not drawn),1.3,1.3,-29,-33,1.5
Cc1ccccc1NC(=O)c1cc(S(=O)(=O)N2CCCCC2)cs1,0.7,0.5,51*,34,0.039
CCOC(=O)C1CCCN(c2c(C(=O)c3ccccc3)cnc3ccc(OC)cc23)C1 (stereo not drawn),·,·,·,·,-6.8*
COc1ccc(OC)c(NC(=O)Nc2cccc3ccccc23)c1,0.9,0.6,39,6,0.27
CCN(CC)c1ccc(NC(=O)CC2Oc3ccccc3NC2=O)c(C)c1 (stereo not drawn),0.9,1.3,-28,6,-2.4
CCOC(=O)c1cccnc1SCC(=O)NCc1ccccc1,0,0.1,92*,98*,0.58
COc1ccc(CCNC(=O)CCn2c(=O)[nH]c3cc(OC)c(OC)cc3c2=O)cc1OC,·,·,·,·,1.4
CC(C)C1C(C#N)=C(N)Oc2n[nH]c(C(C)(C)C)c21 (stereo not drawn),1,0.9,7,-2,-0.92
CCOc1ncccc1C(=O)OCC(=O)Nc1cc(C)ccc1C,0.7,0.6,39,26,0.94
O=C(CSc1cn(CCNC(=O)c2cccs2)c2ccccc12)NCc1ccccc1,0.1,0,98*,86*,-4
O=C(c1cccc(OC(F)F)c1)N1CCN(c2ncccn2)CC1,0.5,0.3,68*,48,-0.0007
COC(=O)c1sc2nc(CSc3nc4ccc(C)cc4[nH]3)[nH]c(=O)c2c1C,0.9,0.6,44,9,0.0019
Cc1onc(-c2ccccc2)c1C(=O)Nc1nc(-c2ccc(F)c(F)c2)cs1,0.2,0.3,68*,79*,-1.4
COC(=O)c1ccccc1NC(=O)Cn1c(CCC(=O)O)ccc1-c1cccs1,0.5,0.7,33,53*,2.1
COC(=O)c1ccc2c(=O)n(CC3CCCO3)c(SCC(=O)Nc3ccccc3Cl)nc2c1 (stereo not drawn),0.6,0.5,49,37,1.5
Cc1ccc(S(=O)(=O)N=Nc2c(O)[nH]c3ccccc23)cc1C,1,0.8,17,1,-0.25
O=C(Nc1ccc(N2CCOCC2)cc1)c1cccc(S(=O)(=O)N2CCC(Cc3ccccc3)CC2)c1,0.5,0.4,64*,46,-3.7
CSc1nc2nc(-c3ccccc3)cc(C(F)(F)F)n2n1,0.9,0.7,31,15,-0.31
Cc1ccc(/C(N)=N/OC(=O)c2cc(-c3ccccc3)nc3ccccc23)cc1,0.9,0.5,54*,13,-1.4
